Screening data deposited in PubChem by several laboratories.
Rows were chosen to be rich in hits. Some 4.7% of all compounds tested hit in one or more screens of this group.
TROY signal inh: inhibitors of TROY-driven NF-kB signaling, primary screen, Q293 LMP1-TROYcd cells, NF-kB luciferase, uHTS. Q293 LMP1-TROYcd NF-kB luciferase reporter, 4 h. inhibition, % at 10 µM. 0.98% of 360,000 active. AID 1347056, 2019;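 active means compounds whose plate-normalised and pattern-corrected inhibition of the luciferase reporter signal at the single screening dose is 50% or more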
HSF1 activator: HSF-1 activators, primary screen, NIH3T3-HGL cells, MG132 stress, luminescence, single point; NIH3T3-HGL HSF-1 luciferase reporter, 8 h; 100% = twice DMSO control signal; AID 504408, 2011; activation, % at 9 µM; 1.7% of 300,000 active;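 active means mean replicate activation of at least 50% with a set share of replicates each reaching 50%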
TWEAK-Fn14 inh: inhibitors of TWEAK-Fn14 signaling, primary screen, luciferase reporter cells, uHTS | TWEAK-stimulated Fn14 reporter cells, luciferase luminescence, 8 h | inhibition, % at 10 µM | 2% of 360,000 active | AID 1159606, 2016; in the data active means inhibition above about 50%
HSP90 inh: HSP90 inhibitors, primary screen, cell lysate, luminescence. Heat shock protein HSP 90 (rabbit reticulocyte lysate; luciferase refolding). Rabbit reticulocyte lysate, luciferase refolding luminescence, 3 h. inhibition, % at 5.6 µM. 0.91% of 290,000 active. AID 1789, 2009;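 active means inhibition above the screen-wide mean plus 3 SD, computed separately per campaign, cut at about 16% in these data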;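 further: inhibitors lower the luminescence because luciferase stays unfolded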
HSF1 inh: HSF1 inhibitors in luciferase reporter cells, primary screen, cell-based, NIH3T3, luminescence; NIH3T3-HGL HSE-luciferase, MG132-induced, luminescence 8 h; active compounds read low; activity change, negative = inhibition, % at 7.5 µM (by protocol); 0.77% of 300,000 active; AID 2098, 2009;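 active means more than half of replicate wells show activity change below -50%, luminescence cut by over half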;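 further: luciferase reports HSF-1 transcriptional activity via heat shock element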
EBV LMP1 NFkB: EBV LMP1-driven NF-kappaB luciferase reporter inhibitors, primary screen, cell-based, luminescence, single point. LMP1-induced NF-kappaB luciferase reporter cells. inhibition, % at 12.5 µM. 0.69% of 350,000 active; in the data active means inhibition above about 41%
A number is an active result.

How did O=C(c1ccncc1)N1CCc2ccccc2C1 do in these assays?
TROY signal inh: inactive; HSF1 activator: inactive; TWEAK-Fn14 inh: inactive; HSP90 inh: inactive; HSF1 inh: inactive; EBV LMP1 NFkB: inactive

How did COc1cc(OC)c(C(=O)O/N=C(\N)c2ccccn2)cc1OC do in these assays?
TROY signal inh: inactive; HSF1 activator: inactive; TWEAK-Fn14 inh: inactive; HSP90 inh: inactive; HSF1 inh: inactive; EBV LMP1 NFkB: inactive

What do the screens show for `CN(C)c1ccc(CC(=O)N2CCCC(c3cc(C(=O)Nc4ccc(C(C)(C)C)cc4)no3)C2)cc1` (stereo not given)?
TROY signal inh: inactive; TWEAK-Fn14 inh: 79

What do the screens show for `Cc1nc(C)c(-c2csc(Nc3cccc(O)c3)n2)s1`?
TROY signal inh: inactive; HSF1 activator: inactive; TWEAK-Fn14 inh: inactive; HSP90 inh: inactive; HSF1 inh: inactive; EBV LMP1 NFkB: inactive

What do the screens show for `CC1CCN(CC(=O)c2cccs2)CC1`?
TROY signal inh: inactive; HSF1 activator: inactive; TWEAK-Fn14 inh: inactive; HSP90 inh: inactive; HSF1 inh: -62.0; EBV LMP1 NFkB: inactive

What do the screens show for `COc1ccc(NC(=O)c2cc(C3CCCCN3C(=O)c3ccccc3)on2)c(C)c1` (stereo not given)?
TROY signal inh: inactive; TWEAK-Fn14 inh: inactive

How did CNc1ncc(C(=O)c2ccc(Br)cc2)s1 do in these assays?
TROY signal inh: inactive; HSF1 activator: inactive; TWEAK-Fn14 inh: inactive; HSP90 inh: inactive; HSF1 inh: inactive; EBV LMP1 NFkB: inactive

Results for O=C(Nc1ccc(S(=O)(=O)NC2=NCCCCC2)cc1)c1ccc(Cl)c([N+](=O)[O-])c1 ?
TROY signal inh: inactive; TWEAK-Fn14 inh: inactive; EBV LMP1 NFkB: inactive

Results for c1ccc(-c2noc(-c3cccc4ccccc34)n2)cc1 ?
TROY signal inh: inactive; HSF1 activator: inconclusive; TWEAK-Fn14 inh: inactive; HSP90 inh: inactive; HSF1 inh: inactive; EBV LMP1 NFkB: inactive

Results for OCCCNc1ncnc2c1ncn2[C@H]1CN(Cc2ccco2)C[C@@H](CO)O1 ?
TROY signal inh: inactive; TWEAK-Fn14 inh: inactive

Results for Cc1ccc(CNC(=O)CSc2c3c(nc4cc(Cl)ccc24)CCCC3)o1 ?
TROY signal inh: inactive; HSF1 activator: 65.0; TWEAK-Fn14 inh: inactive; HSP90 inh: inactive; HSF1 inh: inactive; EBV LMP1 NFkB: inactive

What do the screens show for `Cc1nc(N2CCN(c3ccccc3)CC2)[nH]c(=O)c1CCC(C)C`?
TROY signal inh: inactive; HSF1 activator: inactive; TWEAK-Fn14 inh: 60; HSP90 inh: inactive; HSF1 inh: inactive; EBV LMP1 NFkB: inactive

Results for COc1ccccc1N(C)S(=O)(=O)c1ccc(C(=O)Nc2ccc3nc(C)sc3c2)cc1 ?
TROY signal inh: 50.4; HSF1 activator: inactive; TWEAK-Fn14 inh: inactive; HSP90 inh: inactive; HSF1 inh: inactive; EBV LMP1 NFkB: inactive

How did CSc1ncnc2c1ncn2CCCNc1ccc(C)c(C)c1 do in these assays?
TROY signal inh: inactive; TWEAK-Fn14 inh: inactive; EBV LMP1 NFkB: inactive

How did CCCCn1c(NC(=O)c2ccco2)c(S(=O)(=O)c2ccc(C)cc2)c2nc3ccccc3nc21 do in these assays?
TROY signal inh: 66; HSF1 activator: 137; TWEAK-Fn14 inh: 72; HSP90 inh: inactive; HSF1 inh: inactive; EBV LMP1 NFkB: inactive

How did O=C(Nc1cc(Sc2ccccn2)cc([N+](=O)[O-])c1)c1cccc(F)c1 do in these assays?
TROY signal inh: inactive; HSF1 activator: inactive; TWEAK-Fn14 inh: 65; HSP90 inh: inactive; HSF1 inh: inactive; EBV LMP1 NFkB: inactive

Results for COC(C(=O)N/N=C(\C)CC(=O)Nc1ccc(Cl)cc1C)c1ccccc1 (stereo not given) ?
TROY signal inh: inactive; HSF1 activator: 122; TWEAK-Fn14 inh: inactive; HSP90 inh: inactive; HSF1 inh: inactive; EBV LMP1 NFkB: inactive
